The values below come from PubChem BioAssay (NCATS).

Several values for one entry are separate records, joined by “and”; a condition that tells them apart may be missing. Identical values can stand only once. Records with an inconclusive call do not appear. Activity calls are given as the source filed them. Unless noted, the call rests on the fitted dose curve; in most records, active means well fitted cell-killing curve with a large enough effect; inconclusive means small, poorly fitted or top-dose-only effect; inactive means flat fitted curve, though single readings scatter.

Assay [1] in a line: NCATS anti-infectives library activity on HEK293 viability as a counter-qHTS vs the C. elegans viability qHTS (AID 1745854). Further: on the % scale 0 is the no-effect control and ±100 the full control effect. In outline:
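HEK293 cells, 1500 per well, exposed 24 hr at 37C in 5% CO2 to compounds in a 1:5 titration, up to 41.7 uM final. Viability read as CellTiter-Glo luminescence after 10 min at room temperature.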

Assay [2] has as its target Catechol O-methyltransferase (Homo sapiens) (UniProt P21964). Put plainly: Confirmatory Screen for Target Class Profiling of Small Molecule Inhibitors of Methyltransferases (AID 1745852; calls by dose curve; further: potency means the concentration at half of the fitted maximal effect; on activity change, negative = inhibition: on the % scale 0 is the no-effect control and ±100 the full control effect). The settings on record: MTase-Glo luminescence, SAH detection, recombinant enzyme; measured here: COMT max response; stronger effect = lower value.
Assay [3] has as its target Guanidinoacetate N-methyltransferase (Homo sapiens) (UniProt Q14353). Described as above. The settings on record: activity change, negative = inhibition: at 57.3 µM (top of the series) unless noted.
The target of assay [4] is Nicotinamide N-methyltransferase (Homo sapiens) (UniProt P40261). The assay is described as above. As to conditions: MTase-Glo luminescence, SAH detection, recombinant enzyme; measured here: NNMT max response; stronger effect = lower value.
Nicotinamide N-methyltransferase (Homo sapiens), sequence (P40261 whole entry, looked up): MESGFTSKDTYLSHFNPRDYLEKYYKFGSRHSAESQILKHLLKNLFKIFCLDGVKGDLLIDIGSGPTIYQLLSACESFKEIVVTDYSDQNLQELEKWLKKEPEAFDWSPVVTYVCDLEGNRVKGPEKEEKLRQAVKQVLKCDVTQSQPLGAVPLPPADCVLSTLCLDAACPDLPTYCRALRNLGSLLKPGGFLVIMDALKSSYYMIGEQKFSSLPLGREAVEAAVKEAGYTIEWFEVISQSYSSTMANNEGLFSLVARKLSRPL
In assay [5] the target is Phenylethanolamine N-methyltransferase (Homo sapiens) (UniProt P11086). The assay is described as above. As to conditions: MTase-Glo luminescence, SAH detection, recombinant enzyme; measured here: PNMT max response; stronger effect = lower value.
Phenylethanolamine N-methyltransferase (Homo sapiens), sequence (P11086 whole entry, looked up): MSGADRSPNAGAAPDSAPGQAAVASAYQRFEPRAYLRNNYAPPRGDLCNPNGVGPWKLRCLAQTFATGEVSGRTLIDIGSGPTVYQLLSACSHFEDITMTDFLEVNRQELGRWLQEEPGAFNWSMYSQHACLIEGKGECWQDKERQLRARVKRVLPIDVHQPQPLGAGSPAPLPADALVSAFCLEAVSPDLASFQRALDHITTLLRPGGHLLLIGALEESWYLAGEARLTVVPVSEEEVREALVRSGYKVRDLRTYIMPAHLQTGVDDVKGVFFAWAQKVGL

Catechol O-methyltransferase (Homo sapiens), sequence (P21964 whole entry, looked up): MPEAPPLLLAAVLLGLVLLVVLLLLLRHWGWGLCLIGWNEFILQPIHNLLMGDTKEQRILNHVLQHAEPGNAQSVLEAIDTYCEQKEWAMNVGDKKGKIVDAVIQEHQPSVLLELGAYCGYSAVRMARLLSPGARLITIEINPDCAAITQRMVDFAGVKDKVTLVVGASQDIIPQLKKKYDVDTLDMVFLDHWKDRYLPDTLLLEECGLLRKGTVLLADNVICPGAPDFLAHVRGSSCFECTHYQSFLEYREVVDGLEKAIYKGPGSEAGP

`COC(=O)C1=CO[C@@H](O[C@@H]2O[C@H](CO)[C@@H](O)[C@H](O)[C@H]2O)[C@@H]2[C@@H](C)[C@@H](O)C[C@H]12`: the outcome in assay [1] is “inactive”.

In the case of `COc1cc(/C=C/C(=O)O[C@H]2[C@H](OC(=O)/C=C/c3cc(OC)c(O)c(OC)c3)O[C@H](CO[C@@H]3O[C@H](CO)[C@@H](O)[C@H](O)[C@H]3O)[C@@H](O)[C@@H]2O)ccc1O`, the activity in assay [2] was -52.5%; in assay [4], -4.49%; in assay [5], -4.24%. In addition, the activity change, negative = inhibition in assay [3] came out at 0.645% [at 19.1 µM].

With `NS(=O)(=O)OC[C@@H]1C[C@@H](n2ccc3c(N[C@H]4CCc5ccccc54)ncnc32)C[C@@H]1O`, the activity in assay [2] was -6.43% and -2.13%; in assay [4], -12% and -2.45%; in assay [5], -79.3% and -73.9%. For the same molecule, the activity change, negative = inhibition in assay [3] was -2.34% and 2.95%. In addition, the outcome in assay [1] is “inactive”.

Take `OC1COC(OCC2OC(OCCc3ccccc3)C(O)C(O)C2O)C(O)C1O` (configuration not stated): the activity in assay [2] is -64.8%; in assay [4], 0%; in assay [5] it was 0%. Besides, the activity change, negative = inhibition in assay [3] is 0% [at 29.8 µM].

As to `C=C1[C@H]2[C@H](O[C@@H]3O[C@H](COC(=O)/C=C/c4cc(OC)c(O)c(OC)c4)[C@@H](O)[C@H](O)[C@H]3O)OC=C(C(=O)O)[C@H]2C[C@@H]1O`, the activity in assay [2] was -50.9%; in assay [4], 0%; in assay [5], 5.16%. In addition, the activity change, negative = inhibition in assay [3] came out at 0% [at 19.1 µM].

As for `N[C@H]1C[C@H]1c1ccc(-c2cccc(O)c2)cc1`, the outcome in assay [1] was “inactive”.

As for `OC[C@H]1O[C@@H](Oc2ccc(O)c3cccc(O)c23)[C@H](O)[C@@H](O)[C@@H]1O`, the activity was -82.3% in assay [2], -18.4% in assay [4] and -70.9% in assay [5]. Also, the Potency in assay [3] was 16.8 µM (active).

With `CC1(C)CCC2(C(=O)OC3OC(COC4OC(CO)C(O)C(O)C4O)C(O)C(O)C3O)CCC3(C)C(=CCC4C5(C)CCC(O)C(C)(C(=O)O)C5CCC43C)C2C1O` (configuration not stated), the results for the activity in assay [2], in assay [4] and in assay [5] were -59.6%, -5.22% and -5.74%, respectively. Moreover, the activity change, negative = inhibition in assay [3] amounted to 2.03% [at 19.1 µM].
